PubChem BioAssay (NCI)
This is part of a sample that, as a whole, favours compounds with a hit. Of some 83,000 tested, about 20% had one in any assay.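 How to read the values: 0–100, growth inhibition (40 = 60% inhibited); 0, no net growth; -100 to 0, cell death (-40 = 40% of starting cells died; -100 = all dead).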 Unmarked numbers belong to inactive results. Calls of active or inactive are those of the source. The calls were made as follows: active = growth percent below 10; inactive = the rest.

Legend:
Experiment in all cases: NCI-60 one-dose screen, 48 h (100 = growth as untreated, 0 = no growth, -100 = all killed)
Details in all cases: 10 µM unless noted
DU-145 prostate = tested on: DU-145 prostate
MALME-3M melanoma = tested on: MALME-3M melanoma
MDA-MB-231 breast = tested on: MDA-MB-231 breast
RXF 393 renal = tested on: RXF 393 renal
SF-268 CNS = tested on: SF-268 CNS
SF-295 CNS = tested on: SF-295 CNS
SF-539 CNS = tested on: SF-539 CNS
M14 melanoma = tested on: M14 melanoma
UACC-257 melanoma = tested on: UACC-257 melanoma
K-562 leukemia = tested on: K-562 leukemia

Compound | growth (DU-145 prostate) | growth (MALME-3M melanoma) [%] | growth (MDA-MB-231 breast) | growth (RXF 393 renal) | growth (SF-268 CNS) | growth (SF-295 CNS) | growth (SF-539 CNS) | growth (M14 melanoma) | growth (UACC-257 melanoma) | growth (K-562 leukemia)
Cc1ccc(OCC(=O)Nc2ccc(Oc3ccccc3)cc2)c([N+](=O)[O-])n1 | 90.4% | 87.7 | 85.4% | 66.1% | 86.5% | 89.5% | 78.3% | 74.7% |  | 
CCN(CC)c1ccc(/C=C/C(=O)c2cccc(NS(C)(=O)=O)c2)cc1 | 49.6% | 76.2 | 43% |  | 61.5% | 47.5% | 40.6% | 32.1% |  | 
COc1ccc(-c2c3c(N)nc(-c4ccncc4)nc3nc3c2c(C)nn3-c2ccccc2)cc1 | 82% | 76 | 67.6% | 69.4% | 54% | 58.7% | -40% (active) | 69.1% |  | 
O=C1/C(=C\c2coc3ccccc3c2=O)c2ccccc2N1c1c(Cl)cccc1Cl | 24.6% | 83.8 | 60.5% | 44.1% | 32% | -12% (active) | 49.4% | 43.4% | 61.2% | 
COC(=O)CC1=C(c2ccc([N+](=O)[O-])cc2)CCC1=O | 101% |  | 102% | 110% | 101% | 100% | 97% | 109% | 109% | 98.7%
O=[N+]([O-])c1ccc(N=Nc2c(Cl)cc(O)cc2Cl)cc1 | 11.1% |  | -35.6% (active) | 7.36% (active) | -5.79% (active) | -55.6% (active) | -2.1% (active) | -30% (active) | -21.5% (active) | 1.93% (active)
CC(NC(=O)Oc1cccc2ccccc12)c1ccccc1 (stereo unspecified) | 107% |  | 77.6% | 105% | 78.1% | 107% | 97.9% | 107% | 73.2% | 84.1%
CCOC(=O)CNC(=O)C1(NC(=O)CNC(=O)OCc2ccccc2)CCCC1 | 121% |  | 99.1% | 135% | 107% | 126% | 92.2% | 110% | 110% | 103%
Clc1ccc2c(c1)C(Br)c1cc(Cl)cc(Cl)c1-2 (stereo unspecified) | 109% | 45.1 | 75.6% |  | 98.3% | 101% | 81.6% | 34.8% |  | 
CCOC(=O)CCC(=O)O[C@H]1[C@H](O[C@@H]2[C@@H](C)[C@H](O[C@H]3C[C@@](C)(OC)[C@@H](O)[C@H](C)O3)[C@@H](C)C(=O)O[C@H](CC)[C@@](C)(O)[C@H](O)[C@@H](C)C(=O)[C@H](C)C[C@@]2(C)O)O[C@H](C)C[C@@H]1N(C)C | 119% | 99.4 | 106% | 110% | 115% | 104% | 101% | 97.2% | 113% | 
COc1ccc(C2CC(c3ccc4c(c3)OCO4)=NN2C=O)cc1 (stereo unspecified) | 107% |  | 84.2% | 100% | 108% | 113% | 98.8% | 102% | 110% | 90.3%
CC[C@@H](C)/C=C(C)/C=C/C(O)=C1\C(=O)N[C@@H](Cc2ccc(OC(=O)[C@@](OC)(c3ccccc3)C(F)(F)F)cc2)C1=O | 73.2% |  | 89.5% | 109% | 61.9% | 74.2% | 114% | 97% | 94% | 9.3% (active)
Cc1nn(-c2ccccc2)cc1/C=C1\SC(N2CCCCC2)=NC1=O | 91.4% |  | 76.4% | 86% | 91.3% | 128% | 60.9% | 92.6% | 99.3% | 32.1%
O=C1Nc2ccc(C(=O)O)c(O)c2C1=O | 111% |  | 113% | 116% | 104% | 108% | 94.4% | 107% | 117% | 107%
O=Nc1c2cccnc2n2nnc3ccc(Cl)cc3c12 | -10.6% (active) | 23.7 | 13.9% |  | 48.7% | 90.3% | 91.4% | 81.5% | 28.6% | 
CC(=O)N1N=C(c2ccc(C(F)(F)F)cc2)CC1c1ccc2c(c1)OCO2 (stereo unspecified) | 113% |  | 82.3% | 107% | 104% | 67.1% | 101% | 69.7% | 102% | 73.8%
CCOC(=O)C1C(=O)NC(C(=O)OCC)(C(=O)OCC)C1CC (stereo unspecified) | 117% |  | 98.7% | 116% | 108% | 113% | 122% | 110% | 106% | 114%
Cc1cccc2nnc(-c3ccccc3)n12 | 124% |  | 94.5% | 117% | 111% | 109% | 108% | 102% | 105% | 100%
Nc1ccc2c(c1)Cc1cc(Cl)c(Cl)cc1-2 | 59.9% |  | 52.5% | 50.7% | 74% | 50.1% | 74.2% | -9.59% (active) | 77% | 67.4%
CC(=O)Nc1cc2c3c(cccc3c1)-c1ccccc1-2 | 97.7% |  | 67.5% | 92.4% | 39% | 92.9% | 39.7% | 99.6% | 88.8% | 71.9%
Nc1ncnc2c1CN(Cc1ccccc1)CC2 | 132% |  | 104% | 122% | 105% | 105% | 99.2% | 111% | 111% | 98.1%
O=c1c2c(=NCCCN3CCCC3)cc3c(=O)n(CCCN4CCCC4)c(=O)c4c(NCCCN5CCCC5)cc(c(O)n1CCCN1CCCC1)c2c4-3 | -16.1% (active) |  | -9.58% (active) | -67.6% (active) | -7.1% (active) | -42.5% (active) | -32.6% (active) | -63.1% (active) | -29.8% (active) | 6.04% (active)
O=C(N/N=C/c1cccc([N+](=O)[O-])c1)c1ccc(Br)o1 | 103% | 115 | 115% | 104% | 104% | 111% | 98.4% | 99.8% |  | 
CC(=O)O[C@H]1CC[C@@]2(C)C(=CC[C@@H]3[C@@H]2CC[C@]2(C)C(c4cccnc4)=CC[C@@H]32)C1 | 94.9% | 72.6 | 86.3% |  | 76.4% | 43.3% | 28.7% | 72.7% |  | 
CN(C)CCC(=O)Nc1ccc(-n2cc(-c3cccc(NC(=S)Nc4cccc(-c5cn(-c6ccc(NC(=O)CCN(C)C)cc6)nn5)c4)c3)nn2)cc1 | 115% |  | 107% | 135% | 98.6% | 65.3% | 97.6% | 112% | 117% | 18.6%
Nc1ccc2c(c1)C(=O)c1cc(Cl)c(Cl)cc1-2 | 100% |  | 79.1% | 104% | 93.4% | 105% | 87.4% | 104% | 107% | 87.5%
CC1C(C)N(C(=O)CCl)c2ccccc2N1C(=O)CCl (stereo unspecified) | -94.9% (active) |  | -53.8% (active) | -53.9% (active) | -77.9% (active) | -66.7% (active) | -94.8% (active) | -81.8% (active) | -70.3% (active) | -0.205% (active)
CCCCCCCCN(CCO)CCCCCCCC | 112% |  | 117% | 93.2% | 107% |  | 94.4% | 101% | 94.3% | 104%
